Reference: PubChem BioAssay (EPA / NIEHS)
Where “and” joins values, the source holds several entries; their conditions need not be identical. Equal entries are not always repeated. Inconclusive results are not listed. Some structures have more than one record in an assay (separate samples or runs), and their calls can disagree. Calls of active or inactive are those of the source. Rule for the calls, unless noted: active = hit-call score of the fitted dose curve at least 0.9, where 1 is the maximum; inactive = score below 0.9.

Tests used:
[1] = APR_HepG2_CellCycleArrest_1hr: Apredica 1-hour HepG2 Assay for Cell Cycle Arrest (AID 2282666); details: high-content imaging, actives raise or lower the signal
Method in brief: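 Cell cycle arrest scored from nuclear DNA content (Hoechst 33342) using high-content imaging of fixed HepG2 cells after 1 h treatment across 0.39–200 uM, in duplicate. Gain or loss fitted relative to 0.5% DMSO.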

[2] = ACEA_ER_80hr: ACEA Biosciences xCELLigence Real-Time Cell Analysis on Estrogen Receptor Agonism for Proliferation (AID 2282667; active = hit-call score of the fitted dose curve at least 0.9, where 1 is the maximum); details: T47D proliferation, impedance (xCELLigence), 80 h
Method in brief: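 Real-time electrical impedance tracked growth of the human breast line T47D, with the 80 h post-dosing value used. Dosing spanned eight 1:4 steps down from a 100 uM final top concentration, run in duplicate.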

[3] = APR_HepG2_MicrotubuleCSK_1hr: Apredica 1-hour HepG2 Assay for Microtubule CSK Stabilty (AID 2282669); details: HepG2 microtubule cytoskeleton imaging, actives raise or lower the signal
Method in brief: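 Alpha-tubulin immunofluorescence, imaged by automated high-content microscopy with Hoechst nuclear segmentation, measured cytoskeletal change after 1 h dosing of HepG2 at 0.39–200 uM in 0.5% DMSO. Activity fitted in both directions relative to DMSO.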

[4] = APR_HepG2_NuclearSize_1hr: Apredica 1-hour HepG2 Assay for Nuclear Size (AID 2282670); details: high-content imaging, actives raise or lower the signal
Method in brief: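 Nuclear size measured by high-content imaging of Hoechst 33342 nuclear stain after formaldehyde fixation; human HepG2 line exposed 1 hr to compounds at 0.39–200 uM in 0.5% DMSO, with bidirectional curve fitting relative to DMSO.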

[5] = APR_HepG2_MitoticArrest_1hr: Apredica 1-hour HepG2 Assay for Mitotic Arrest (AID 2282672); details: high-content imaging, actives raise or lower the signal
Method in brief: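 Ten-point concentration series (0.39 to 200 uM, duplicates, 0.5% v/v DMSO) applied to human HepG2 liver cells for 1 hr. High-content imaging of phospho-histone H3 and Hoechst-stained nuclei after fixation and permeabilization; DMSO-normalised bidirectional fit.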

[6] = APR_HepG2_CellLoss_1hr: Apredica 1-hour HepG2 Assay for Cell Loss (AID 2282668); details: high-content imaging;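 note: curves fitted both ways against DMSO so gain or loss of cells counts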
Method in brief: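 Cell number comes from high-content imaging of Hoechst-labelled nuclei in fixed HepG2 cells. Cells were exposed for 1 h to ten concentrations from 0.39 to 200 uM in 0.5% DMSO. Gain or loss was fitted against DMSO controls.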

[7] = APR_HepG2_MitoMass_1hr: Apredica 1-hour HepG2 Assay for Mitochondrial Mass (AID 2282674); details: high-content imaging, actives raise or lower the signal
Method in brief: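 Mitochondrial mass is taken from MitoTracker Red CMXRos (250 nM, 30 min, pre-fixation) fluorescence imaged at 20x in HepG2 cells. Exposure lasted 1 hr across ten concentrations, 0.39 to 200 uM, 0.5% DMSO; DMSO baseline, bidirectional fitting.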

[8] = APR_HepG2_p53Act_1hr: Apredica 1-hour HepG2 Assay for p53 Activation (AID 2282671); details: high-content imaging, actives raise or lower the signal
Method in brief: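 After 1 h exposure (0.39–200 uM, 0.5% DMSO final, duplicates), fixed HepG2 cells were labelled with anti-p53 antibody plus Hoechst nuclear stain. Fluorescence quantified by automated 20x imaging; changes fitted in both directions against DMSO.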

[9] = APR_HepG2_P-H2AX_1hr: Apredica 1-hour HepG2 Assay for H2AX Phosphorylation (AID 2282673); details: high-content imaging, actives raise or lower the signal
Method in brief: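 Phospho-H2A.x immunofluorescence (1:200, FITC secondary) plus Hoechst nuclear stain, quantified by high-content imaging in HepG2 after 1 hr compound exposure. Ten concentrations, 0.39 to 200 uM, in duplicate with 0.5% DMSO; fit both directions against DMSO.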

[10] = APR_HepG2_MitoMembPot_1hr: Apredica 1-hour HepG2 Assay for Mitochondrial Membrane Potential (AID 2282675); details: imaging, actives raise or lower the signal
Method in brief: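 Mitochondrial membrane potential read as MitoTracker Red CMXRos intensity by automated imaging of fixed HepG2 cells. Dye at 250 nM for 30 min pre-fixation; compounds 0.39 to 200 uM for 1 hour, duplicate wells, 0.5% DMSO.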

Measured: AC50

COc1ccc(C(c2ccc(OC)cc2)C(Cl)(Cl)Cl)cc1
inactive: [1] | [3] | [4] | [5]
active: [2] 10.4 µM and 1.41 µM and 728 nM

CCOc1cc(Oc2ccc(C(F)(F)F)cc2Cl)ccc1[N+](=O)[O-]
not listed: [8] | [9] | [10]
inactive: all other assays above

O=C(O)c1nc(Cl)ccc1Cl
inactive: [1] | [2] | [6] | [3] | [5]

N#Cc1nn(-c2c(Cl)cc(C(F)(F)F)cc2Cl)c(N)c1S(=O)C(F)(F)F (stereo unspecified)
inactive: [1] | [2] | [3] | [8] | [5]

Cc1c(F)c(F)c(COC(=O)C2C(/C=C(\Cl)C(F)(F)F)C2(C)C)c(F)c1F (stereo unspecified)
inactive: [1] | [2] | [3] | [4] | [5]

CC1=C(C(=O)Nc2ccccc2)SCCO1
inactive: [1] | [2] | [3] | [4] | [5]

CCOC(=O)C(Cl)Cc1cc(-n2nc(C)n(C(F)F)c2=O)c(F)cc1Cl (stereo unspecified)
not listed: [8]
inactive: all other assays above

CNC(=O)ON=CC(C)(C)SC
inactive: [1] | [2] | [3] | [4] | [5] | [10]

CN(C)C(=S)SSC(=S)N(C)C
active: [2] 2.06 µM
inactive: [1] | [3] | [4] | [5] | [7]

CC(C)Oc1cc(-n2nc(C(C)(C)C)oc2=O)c(Cl)cc1Cl
inactive: [1] | [2] | [6] | [3] | [5]

CCCCC(CC)COC(=O)c1ccccc1C(=O)OCC(CC)CCCC (stereo unspecified)
inactive: [1] | [2] | [3] | [8] | [5]

CCNc1nc(Cl)nc(NCC)n1
inactive: [1] | [2] | [6] | [3] | [8] | [5]

COC(=O)C=C(C)OP(=O)(OC)OC
not listed: [6] | [7] | [10]
inactive: all other assays above

CCOC(=O)CC(SP(=S)(OC)OC)C(=O)OCC (stereo unspecified)
inactive: [1] | [2] | [6] | [3] | [5]

Cc1cc(Cl)ccc1OCC(=O)O
not listed: [4] | [6] | [10]
inactive: all other assays above

COC(=O)N(OC)c1ccccc1COc1ccn(-c2ccc(Cl)cc2)n1
inactive: [1] | [2] | [6] | [3] | [5] | [9]

CO/C=C(/C(=O)OC)c1ccccc1Oc1cc(Oc2ccccc2C#N)ncn1
active: [2] 11.1 µM [middle of 5 runs]
inactive: [1] | [2] | [6] | [3] | [4] | [5] | [9] | [7]

COc1nc(NC(C)C)nc(NC(C)C)n1
inactive: [1] | [2] | [3] | [8] | [5]

N#CC(CCc1ccc(Cl)cc1)(Cn1cncn1)c1ccccc1 (stereo unspecified)
inactive: [1] | [2] | [3] | [8] | [5]

C=CCC1=C(C)C(OC(=O)C2C(C=C(C)C)C2(C)C)CC1=O (stereo unspecified)
inactive: [1] | [2] | [6] | [3] | [5]

O=C(Nc1ccccc1)Nc1ccnc(Cl)c1
inactive: [1] | [2] | [6] | [3] | [4] | [5]

N#Cc1cc(Br)c(O)c(Br)c1
inactive: [1] | [2] | [6] | [3] | [5]

CCCCOC(=O)c1ccccc1C(=O)OCCCC
inactive: [1] | [2] | [6] | [3] | [5] | [10]

CC(C)(C)c1ccc(CSc2cnn(C(C)(C)C)c(=O)c2Cl)cc1
active: [2] 0.00406 µM
inactive: [1] | [3] | [4] | [5]

CC(Oc1ccc(Cl)cc1Cl)C(=O)O (stereo unspecified)
inactive: [1] | [2] | [3] | [4] | [5] | [10]

CNC(=S)S
not listed: [4]
inactive: all other assays above

CCCCNC(=O)OCC#CI
inactive: [4]
